Screening results (PubChem)
PAFAH1B3 FP inh: PAFAH1B3 enzyme inhibitors, primary screen, biochemical, fluorescence polarization, human. Platelet-activating factor acetylhydrolase IB subunit alpha1 (Homo sapiens), Q15102. recombinant PAFAH1B3, FP-rhodamine probe. inhibition, % at 3.39 µM. 0.28% of 340,000 active. AID 492972, 2010;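 active = inhibition above the screen-wide average of all tested compounds plus 3 SD, cut at about 25% in these data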
Target sequence (Q15102 whole entry, looked up): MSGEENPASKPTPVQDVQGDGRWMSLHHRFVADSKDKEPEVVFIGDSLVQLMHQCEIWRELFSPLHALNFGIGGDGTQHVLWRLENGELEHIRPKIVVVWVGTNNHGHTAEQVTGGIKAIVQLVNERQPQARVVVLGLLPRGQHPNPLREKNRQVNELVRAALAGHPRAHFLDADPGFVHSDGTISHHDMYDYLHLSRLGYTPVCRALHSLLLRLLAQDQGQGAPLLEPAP
PAFAH1B2 inh: PAFAH1B2 enzyme inhibitors, primary screen, biochemical, fluorescence polarization, human | recombinant PAFAH1B2, FP-rhodamine activity probe | Platelet-activating factor acetylhydrolase IB subunit alpha2 (Homo sapiens), P68402 | 1.2% of 340,000 active | inhibition, % at 3.39 µM;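 active = inhibition above the mean of all tested compounds plus 3 SD, cut at about 24% in these data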
Target sequence (P68402 whole entry, looked up): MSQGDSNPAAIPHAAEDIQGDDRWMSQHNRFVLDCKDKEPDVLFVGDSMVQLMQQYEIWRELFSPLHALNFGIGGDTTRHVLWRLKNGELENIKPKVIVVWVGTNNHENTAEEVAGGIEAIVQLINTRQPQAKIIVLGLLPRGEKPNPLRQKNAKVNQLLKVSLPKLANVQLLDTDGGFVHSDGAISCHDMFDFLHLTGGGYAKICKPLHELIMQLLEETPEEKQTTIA
PAFAH2 inh: PAFAH2 enzyme inhibitors, primary screen, biochemical, fluorescence polarization, human. inhibition, % at 3.39 µM. Platelet-activating factor acetylhydrolase 2, cytoplasmic (Homo sapiens), Q99487. 0.99% of 340,000 active. recombinant PAFAH2, FP-rhodamine activity probe;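 active = inhibition above the mean over all tested compounds plus 3 SD, cut at about 30% in these data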;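 note: inhibitors block probe labeling of enzyme so polarization drops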
PP5 primary: PP5 phosphatase inhibitors, primary screen, biochemical, fluorescence; 0.18% of 320,000 active; Serine/threonine-protein phosphatase 5 (Homo sapiens), P53041; inhibition, % at 6.7 µM; purified PP5c, OMFP substrate fluorescence; AID 1987, 2009;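 active = inhibition above the campaign's mean inhibition across all tested compounds plus 3 SD, cut at about 9.5% in these data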
Fh CTSL1 inh: Fasciola hepatica cathepsin L1 inhibitors, primary screen, counter-screen for PFM18AAP inhibitor project, biochemical, QFRET, fluorogenic peptide substrate. recombinant F. hepatica cathepsin L1, Z-Leu-Arg-MCA fluorescence. inhibition, % at 5.96 µM. 0.49% of 300,000 active. AID 1906, 2009;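 active = inhibition above the mean of all tested compounds plus 3 SD, set per screening campaign, cut at about 17% in these data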
pPAFAH inh: pPAFAH enzyme inhibitors, primary screen, biochemical, fluorescence polarization, human. Platelet-activating factor acetylhydrolase (Homo sapiens), Q13093. recombinant pPAFAH, FP-rhodamine probe fluorescence polarization. 1.5% of 330,000 active. inhibition, % at 3.39 µM;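 active = inhibition above the mean inhibition across the screen plus 3 SD, cut at about 25% in these data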;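 note: inhibitors block binding of the rhodamine activity-based probe so polarization drops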
PAFAH2 FP conf: PAFAH2 enzyme inhibitors, confirmation, biochemical, fluorescence polarization, human. AID 493030, 2011. recombinant PAFAH2, FP-rhodamine activity probe. 65% of 2,300 active. inhibition, % at 3.39 µM. shares compounds with PAFAH2 inh;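 active = mean inhibition over three repeats above a set limit taken from the earlier primary screen, cut at about 30% in these data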;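 note: inhibitor blocks binding of rhodamine activity probe so polarization falls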
Large screens that a line does not name were inactive (follow-up assays come after a bar, where shown). Rows were chosen to be rich in hits. Some 3% of all compounds tested hit in one or more screens of this group.

CN(C)S(=O)(=O)c1cc(NC(=O)COC(=O)c2ccc3c(c2)OCO3)ccc1Cl	PAFAH2 inh 57 | PAFAH2 FP conf 78
COc1ccc(C(=O)OCC(=O)Nc2sccc2C(N)=O)cc1[N+](=O)[O-]	none (no result: Fh CTSL1 inh)
O=C(COC(=O)/C=C/c1cccc(Br)c1)NC1CCCC1	PAFAH2 inh 66 (no result: PP5 primary, Fh CTSL1 inh) | PAFAH2 FP conf 59
COc1ccc(OC)c(CNC(=O)CCC(=O)N2Cc3cccc(OC)c3Oc3ncccc32)c1	none
CSc1ccc(/C=C2/C(=N)N3N=C(CC(=O)N4CCCC4)SC3=NC2=O)cc1	none
COc1ccc(C2=CCN3CCCCC3C2)c(-c2ccc(OC)c(OC)c2)c1 (configuration not stated)	none (no result: PP5 primary, Fh CTSL1 inh)
O=S(=O)(Cc1ccccc1)N1CCn2c(nc3ccccc32)C1	none
O=S(=O)(NCc1ccccc1)c1ccc(Br)s1	none (no result: PP5 primary, Fh CTSL1 inh, pPAFAH inh)
C=C(C)c1cccc(C(C)(C)NC(=O)NNC(=O)c2ccccc2O)c1	PAFAH2 inh 35 | PAFAH2 FP conf inactive
O=C(c1cc(-c2ccc(Cl)cc2Cl)on1)N1CCOCC1	PAFAH2 inh 37 | PAFAH2 FP conf inactive
CCn1c(C)cc(/C=C2\NC(=O)N(Cc3ccc(Cl)cc3)C2=O)c1C	none
COC(=O)c1ccc2c(c1C(=O)OC)CN(S(=O)(=O)C(C)(C)C)[C@@H]2CCO	none (no result: PP5 primary, Fh CTSL1 inh, pPAFAH inh)
O=[N+]([O-])c1cc(C(F)(F)F)ccc1NCCCCNS(=O)(=O)c1ccc2ccccc2c1	none
Cc1ccc2[nH]cc(C(=O)CN3CCN(C)CC3)c2c1	none
COC(=O)c1ccccc1NC(=O)CN1C(=O)NC2(CCCCCCC2)C1=O	PAFAH2 inh 85 (no result: Fh CTSL1 inh) | PAFAH2 FP conf inactive
CC(=O)Nc1ccc(NC2CCCCC2NS(=O)(=O)c2ccc(Cl)cc2)cc1 (configuration not stated)	none
CC(C)CCNC(=O)c1onc(CSc2nc3ccccc3[nH]2)c1C(=O)NCCC(C)C	none
CC1=NOC(=O)/C1=C\c1ccc(-c2ccccc2Br)o1	PAFAH2 inh 44 (no result: PP5 primary, Fh CTSL1 inh, pPAFAH inh) | PAFAH2 FP conf inactive
COc1ccc([C@@H]2CC=C(C(=O)O)[C@H](c3ccc(Cl)cc3)N2S(=O)(=O)c2ccc(C)cc2)cc1OC	none
COc1ccc2oc(C(=O)OCC(=O)Nc3ccccc3)c(C)c2c1	PAFAH2 inh 61.4 | PAFAH2 FP conf 51.9
Cc1ccc(NC(=O)COC(=O)C2C3CC4OC(=O)C2C4C3)cc1 (configuration not stated)	PAFAH2 inh 55 | PAFAH2 FP conf 55
Cc1[nH]c2ccccc2c1N=Nc1cccc(C(=O)O)c1	none
Cc1cccc(/C(N)=N/OC(=O)c2ccc3c(c2)OCO3)c1	PAFAH2 inh 42 | PAFAH2 FP conf 36
CC(C)(C)c1nc[nH]c(=O)c1Br	PAFAH2 inh 63 | PAFAH2 FP conf 41
O=C1NC(=O)/C(=C/c2ccc(-c3cc(C(=O)O)ccc3Cl)o2)S1	none
CCOc1ccccc1-n1nnnc1SCC(=O)N1CCCC1=O	PAFAH2 inh 66 (no result: PP5 primary, Fh CTSL1 inh) | PAFAH2 FP conf 56
CC(=O)Nc1ccc(S(=O)(=O)Nc2nc3ccccc3nc2Nc2ccc(S(N)(=O)=O)cc2)cc1	none
Cc1cc(C)cc(NC(=O)COC(=O)c2ccc(CN3CCCC3=O)cc2)c1	PAFAH2 inh 86 (no result: Fh CTSL1 inh) | PAFAH2 FP conf 85
COc1cccc(CNC(=O)CCC2CCCN(C(=O)Cc3ccccc3F)C2)c1 (configuration not stated)	none
